Laboratory results taken from PubChem BioAssay AID485299 (Sanford-Burnham Center for Chemical Genomics, 2010).
Hit rate of the full screen: of about 1,000 compounds, about 630 (63%) were called active.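 The calls were made as follows: active = reporter signal at least 30% of the positive control's activation in two or more of four replicate wells; inactive = the rest.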 So high a share suggests a set chosen from earlier hits. These entries were drawn from the full list.

Experiment: IRE1-XBP1 UPR arm activators, confirmation, cell-based, CHO-XBP1 luciferase reporter, luminescence, single concentration (AID 485299);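 also: plate controls were DMSO negative control for no effect and tunicamycin 10 µg/mL positive control for full effect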
Conditions: at 20 µM, stronger effect = higher value

Row | SMILES | activation
1 | CCCc1nc2ccccc2c(=O)n1/N=C/c1ccc(O)c(O)c1 | 36.6% (active)
2 | CCc1nc(C)cn1S(=O)(=O)c1cc([N+](=O)[O-])ccc1Cl | 55.6% (active)
3 | OCCNc1nc(Nc2ccc(Cl)c(Cl)c2)nc2ccccc12 | 47.6% (active)
4 | Cc1ccc(S/C(=N\S(=O)(=O)c2ccc(Cl)cc2)c2ccccc2)cc1 | 9.43% (inactive)
5 | Cc1ccc(-c2nnc(-c3ccc(NC(=O)c4cccs4)cc3)o2)cc1 | 213% (active)
6 | COc1ccc(CNC(=O)/C(C#N)=C/c2cccc(OC)c2OC)cc1 | 40.4% (active)
7 | N#CC(=C1SC=CS1)c1nc(-c2ccccc2)cs1 | 2.43% (inactive)
8 | O=C(COC(=O)/C=C/c1cn(-c2ccccc2)nc1-c1cccnc1)Nc1ccc(Cl)cc1Cl | 74.4% (active)
9 | CSc1nc(-c2ccccc2)nc(C(Cl)Cl)n1 | 29.4% (inactive)
10 | CCOC(=O)N1CCN(C(=O)c2nn(-c3ccc(C)cc3)c(=O)c3c2c2ccccc2n3C)CC1 | 7.78% (inactive)
11 | Cc1cccc(Nc2nc3c(S(=O)(=O)c4ccccc4)nnn3c3ccccc23)c1C | 120% (active)
12 | CCCc1nc2c(c(=O)c3ccccc3n2C)c(=O)n1C1CCCCCC1 | 61.8% (active)
13 | Cc1ccc(SC(=O)COc2ccc(C)c(C)c2)cc1 | 19.5% (inactive)
14 | CCc1nn(-c2cc(Oc3cccc4ccccc34)nc(-c3ccccc3)n2)c(N)c1C#N | 138% (active)
15 | CCCCCCCCCCOC(=O)Cn1c(COc2ccc(C)cc2)[n+](C)c2ccccc21 | 49.2% (active)
16 | N#CCC(=O)N/N=C/c1cn(Cc2ccc3ccccc3c2)c2ccccc12 | 87.5% (active)
17 | Cc1ccc(S(=O)(=O)N(CC(=O)N/N=C/c2ccc(F)cc2)c2cccc3cccnc23)cc1 | 55.3% (active)
18 | CN(C)CCCN(C(=O)c1ccc(S(=O)(=O)N2CCCCCC2)cc1)c1nc2ccc(Br)cc2s1 | 71.3% (active)
19 | C=CCN(CC=C)S(=O)(=O)c1ccc(C(=O)Nc2nc3c(s2)CCc2ccccc2-3)cc1 | 90.9% (active)
20 | CCOC(=O)C1=C(O)/C(=C/c2ccc(OCC(=O)Nc3ccc(C)cc3)cc2)N=C1C | -1.95% (inactive)
21 | N#Cc1c(N)nc2c3c(sc(=N)c2c1N)NC(=O)CC3c1ccccc1Cl (stereo unspecified) | 0.75% (inactive)
22 | O=C(C[C@H]1C/C=C\C[C@@H](NC(=O)OCC2c3ccccc3-c3ccccc32)C(=O)O[C@@H](c2ccccc2)CNC1=O)N[C@H](CO)Cc1ccccc1 | 69.3% (active)
23 | CCOC(=O)c1c(NC(=O)CNC2CCCc3ccccc32)sc(C(N)=O)c1C (stereo unspecified) | 34.3% (active)
24 | CCOc1ccc2nc(Cl)c(C3CC(c4ccccc4)=NN3C(=O)c3cccs3)cc2c1 (stereo unspecified) | 19.5% (inactive)
25 | COc1ccc(Nc2cc(C)nc(-n3nc(C)cc3C)n2)cc1 | 28.5% (inactive)
26 | Oc1ccc(Br)cc1/C=N/Nc1ccccn1 | 63.7% (active)

Row | SMILES | activation
27 | O=C(Nc1ccc2nc3n(c(=O)c2c1)CCCCC3)c1ccccc1Cl | 44.4% (active)
28 | Oc1cccc2ccc(/C=C/c3ccc(Br)s3)nc12 | 50.4% (active)
29 | Cc1nc2cc(NC(=O)CSc3nc4c(C)cccc4cc3C#N)ccc2s1 | 42.3% (active)
30 | CCCc1ccc(OCc2ccc(C(=O)N/N=C/c3cccc([N+](=O)[O-])c3)o2)c(OC)c1 | 2.93% (inactive)
31 | CCOC(=O)/C=c1\s/c(=C\c2ccc(C#N)cc2)c(=O)n1CC(=O)Nc1cccc(C)c1C | 11.4% (inactive)
32 | N#Cc1ccccc1NC(=O)COc1c(Br)cc(Br)c2cccnc12 | 88.3% (active)
33 | O=C(CCCCCn1c(=S)[nH]c2cc3c(cc2c1=O)OCO3)N1CCN(c2ccc(F)cc2)CC1 | 10.3% (inactive)
34 | COc1ccccc1N=Cc1c(O)c2ccccc2oc1=O | 113% (active)
35 | CC(=O)Nc1ccccc1Sc1ccc2c3c(cccc13)C(=O)N(c1ccc(C)cc1)C2=O | 79% (active)
36 | COC(=O)Cc1csc(/N=C/c2c(O)n(-c3cccc(C(F)(F)F)c3)c(=O)c3ccccc23)n1 | 42.5% (active)
37 | COc1cc(NC(=O)c2cncc(-c3ccc(C#N)cc3)c2)cc(C(=O)Nc2cccc(C(F)(F)F)c2)c1 | 129% (active)
38 | CC(C)=CCCC1(C)C=Cc2c(ccc3c2[nH]c2cc(O)c(C)cc23)O1 (stereo unspecified) | 35.4% (active)
39 | O=C(/C=C/c1ccccc1)c1ccccc1O | 54.9% (active)
40 | Cc1cc(NC(=O)CSc2nc3cc(Cl)ccc3c(=O)n2Cc2ccco2)no1 | 55.5% (active)
41 | CCN1C(=O)N[C@@H](c2ccccc2)[C@H](C(C)=O)[C@H]1C | -1.6% (inactive)
42 | Cc1ccc(Cc2cnc(NC(=O)/C(C#N)=C/c3ccc(-c4cccc([N+](=O)[O-])c4)o3)s2)cc1 | 217% (active)
43 | C=CCNc1nc(N)c([N+](=O)[O-])c(NC2CCCCC2)n1 | 12.5% (inactive)
44 | CCC1(CC)Cc2ccccc2-c2nc(CCl)[nH]c(=O)c21 | 14.5% (inactive)
45 | CCOc1ccc(S(=O)(=O)Nc2cccc(C(=O)NCC3(N4CCCCC4)CCCCC3)c2)cc1 | 92.9% (active)
46 | CCCCCC(=O)Nc1ccc(C(=O)N/N=C/c2ccc([N+](=O)[O-])cc2)cc1 | 66.5% (active)
47 | C=CC[C@@H](CC(=O)N[C@@H](CO)Cc1ccccc1)C(=O)N[C@H](COC(=O)[C@H](CC=C)CC(=O)OC(C)(C)C)Cc1ccccc1 | 4.58% (inactive)
48 | CN(c1cccc(NC(=O)Nc2ccc(Cl)cc2)c1)S(C)(=O)=O | 0.25% (inactive)
49 | CN(C)C(=O)CCc1ccc2c3c([nH]c2c1)[C@]1(CCc2ccccc2)[C@@H](C(=O)N2CCCCC2)C[C@H](CC(=O)NCCC2=CCCCC2)C(=O)N1CC3 | 52.1% (active)
50 | OC(CNCC1CCCO1)Cn1c2ccc(Br)cc2c2cc(Br)ccc21 (stereo unspecified) | 44% (active)
51 | CN1C(=O)/C(=C/c2ccc(C(=O)NC3CCCC3)cc2)Oc2ccccc21 | 32.3% (active)
